95 compounds from PubChem BioAssay AID1063 (University of Pittsburgh Molecular Library Screening Center, 2008) can be followed below.

Out of some 200,000 compounds screened, about 18,000 (9%) were called active. The list comes from a sample in which actives are over-represented; it also holds similar structures and randomly drawn compounds. A number with no mark means an inactive call. Cut-off read from the data, not from the text of the source: active = inhibition above about 50%; inactive = the rest.

A short description of this test: antileishmanial activity against promastigotes – primary screen (AID 1063).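 Note: promastigotes grown with compound for 44 hours at 28 °C.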 As to conditions: Leishmania major promastigotes, resazurin fluorescence viability; at 10 µM; active compounds read high. For orientation: Alamar Blue is a resazurin reagent that responds to reducing activity.
As to `CNc1nccc(-c2ccc(Cl)cc2)c1C#N`, the inhibition (usually the drop in the measured response relative to a control, in per cent) is -6.29%.

Consider `CCNC(=O)CC1C(=O)N(c2ccc(F)cc2)C(=O)N1CCc1sccc1C` (stereo not given), for which the inhibition was -7.58%.

In the case of `CC(C)C(C)(C#N)NC(=O)CSc1nncn1-c1ccccc1` (stereo not given), the inhibition was -0.78%.

On to `Cc1cccc(-n2cc(CN3CCN(C(=O)c4ncn[nH]4)CC3)c(-c3cccc(F)c3)n2)c1`, for which the inhibition was 89.9% (active).

On to `CCC(C(=O)OCCN(CC)CC)c1ccccc1` (stereo not given), for which the inhibition was -7.09%.

Turning to `FC(F)Oc1ccc(NC(=S)NCc2ccco2)cc1Cl`, the inhibition is 12.2%.

Take `COc1cc(SC)ccc1C(=O)Nc1cc(C)ccn1`: the inhibition is 25.5%.

As to `CC(C)C(=O)Nc1cccc(NC(=S)NC(=O)C(c2ccccc2)c2ccccc2)c1`, the inhibition is 100% (active).

Consider `CC(C(=O)N=Nc1c(O)n(C)c2ccc(Br)cc12)n1cnc2ccccc2c1=O` (stereo not given), for which the inhibition was 7.13%.

On to `CCCCN(CC)C(=S)Nc1ccc2nc3n(c(=O)c2c1)CCCCC3`, for which the inhibition is 55.5% (active).

Consider `O=C(O)Cc1sc(-c2ccccc2)nc1-c1cccs1`, for which the inhibition is -7.68%.

In the case of `CCOC(=O)c1c(C)[nH]c(=S)c(C#N)c1-c1ccccc1`, the inhibition is -3.7%.

As to `COc1ccc(OC)c(NC(=O)CSc2nc3cccnc3n2C)c1`, the inhibition was -3.05%.

For the compound `COc1ccccc1C(c1nnnn1C(C)(C)C)N1CCN(Cc2ccccc2)CC1` (stereo not given), the inhibition is 17.2%.

For `S=c1[nH]ccn1-c1ccc(Cl)cc1`, the inhibition was -8.82%.

In the case of `CCCCn1nc(C(=O)Nc2ccc(S(=O)(=O)Nc3ncccn3)cc2)c2ccccc2c1=O`, the inhibition is -10.7%.

With `COc1ccc(C/C(C)=N/NC(=O)c2cc(C)oc2C)cc1`, the inhibition was 2.67%.

Regarding `O=c1[nH]c(=S)[nH]c2[nH]c(=S)[nH]c12`, the inhibition was 7.12%.

For the compound `O=[N+]([O-])c1c(NCCO)cc(Sc2nc3ccccc3s2)c2nonc12`, the inhibition was 61.2% (active).

For `COC(=O)c1ccc(Cc2ccccc2)o1`, the inhibition is -4.65%.

Consider `O=[N+]([O-])c1ccccc1OCCCCN1CCCCC1`, for which the inhibition is 82.4% (active).

Consider `COc1ccc(C(=O)Nc2ccc(-n3nncc3C(C)(C)C)cc2)cc1`, for which the inhibition is -0.36%.

Regarding `C/C(=N/NC(=O)c1ccc(NC(=O)c2ccc(F)cc2)cc1)c1ccccc1`, the inhibition is -6.46%.

As to `O=C(CN(C(=O)c1csnn1)c1cccc(F)c1)NCc1ccc(F)cc1`, the inhibition is -3.27%.

Regarding `Cc1ccnc2nc(C(=O)OCC(=O)N(CC(C)C)CC(C)C)nn12`, the inhibition was 4.48%.

Consider `CCOC(=O)CCNC(=O)N1CCCC(C(=O)c2ccccc2SC)C1` (stereo not given), for which the inhibition was -1.7%.

Regarding `O=C(CSc1nnc(-c2ccc([N+](=O)[O-])cc2)o1)Nc1ccccn1`, the inhibition was 6.18%.

For the compound `Cc1ccc(Cl)cc1-c1ccc(/C=N/n2cnnc2)o1`, the inhibition is 64.2% (active).

With `COC(=O)c1ccc(C2C(Oc3ccccc3C)C(=O)N2CCc2ccc(OC)c(OC)c2)cc1` (stereo not given), the inhibition is 5.32%.

Take `Cn1cnc([N+](=O)[O-])c1Nc1ccccc1O`: the inhibition was -4.52%.

As for `COc1ccc(-c2cc(C(F)(F)F)nc(S(C)(=O)=O)n2)cc1OC`, the inhibition was 71.7% (active).

Turning to `COC(=O)c1cccc(N(C(=O)c2ccco2)C(C(=O)NC2CCCC2)c2ccco2)c1` (stereo not given), the inhibition is 51.8% (active).

For `CCN(CC)CCNCc1ccc(OCc2ccc(Cl)nc2)c(OC)c1`, the inhibition was -3.17%.

As to `CCOc1ccc2nc(NC(=O)c3cc([N+](=O)[O-])ccc3N3CCOCC3)sc2c1`, the inhibition is 96% (active).

Regarding `Cc1cc(C)n2nc(SCC(=O)NC(=O)NCc3ccco3)nc2n1`, the inhibition is -4.34%.

Consider `Cc1ccc(-n2c(C)cc(/C=C(\C#N)C(=O)NCC3CCCO3)c2C)cc1` (stereo not given), for which the inhibition was -2.28%.

As to `CC(C)(C)n1nnnc1C(c1cccs1)N(Cc1cccnc1)CC1CCCO1` (stereo not given), the inhibition was 18.7%.

With `CSc1nc2ccc(NC(=O)c3c(F)cccc3F)cc2s1`, the inhibition was 15.7%.

Regarding `CC(C)(C)c1csc(NC2=NS(=O)(=O)c3ccccc32)n1`, the inhibition was -6.96%.

In the case of `CSCCNCc1cn(-c2ccc(F)cc2F)nc1-c1ccccc1C`, the inhibition was 15.5%.

With `COc1ccc(C(=O)NC2CCN(C(=S)Nc3ccccc3)CC2)cc1`, the inhibition was -5.57%.

For `COc1ccc(C2C(C#N)=C(N)Oc3n[nH]c(C)c32)cc1CN1CCN(c2ccc(F)cc2)CC1` (stereo not given), the inhibition is 60.8% (active).

Take `Cc1nc(N2CCOCC2)sc1C(=O)NN`: the inhibition is 7.46%.

As to `O=C(N/N=C/c1ccc([N+](=O)[O-])cc1)C(=O)N1CCCC1`, the inhibition was -5.07%.

As for `CCCc1nc(SCC(=O)Nc2ccccc2OC)c2c(=O)n(C)c(=O)n(C)c2n1`, the inhibition was -9.77%.

Take `CCC(CC)NC(=O)CSc1nnc(-c2c[nH]c3ccccc23)o1`: the inhibition was 6.71%.

As to `CCc1ccc(Oc2nc([N+](=O)[O-])nn2C)cc1`, the inhibition was 12.5%.

Take `NS(=O)(=O)c1ccc(NC(=S)NC(=O)c2cccc(Br)c2)cc1`: the inhibition was 1.9%.

Regarding `Cc1onc(-c2ccccc2)c1C(=O)N1CCOCC1`, the inhibition is 0.76%.

For the compound `O=C(NCC(O)c1ccc([N+](=O)[O-])cc1)C1CCCCC1` (stereo not given), the inhibition is -8.78%.

As for `Cc1ccc(-n2c(O)c(C=Nc3ccc(S(=O)(=O)Nc4ncccn4)cc3)c3ccccc3c2=O)cc1C`, the inhibition is -5.1%.

With `O=C(Cn1nnc(-c2ccccc2)n1)NCc1ccc2c(c1)OCO2`, the inhibition was -6.91%.

On to `CCOc1cc2[nH]c(=O)n(Cc3ccc(C(=O)NCCCN4CCCC4=O)cc3)c(=O)c2cc1OCC`, for which the inhibition was -1.97%.

For `CS(=O)(=O)n1nc(-c2ccccc2)nc1NCc1ccco1`, the inhibition was -5.02%.

In the case of `CCCCCC(=O)Nc1ccc(-c2cn3cccnc3n2)cc1`, the inhibition is -7.19%.

Regarding `CCOCCCNS(=O)(=O)Cc1ccccc1`, the inhibition was -9.59%.

For the compound `Cc1cc(NC(=O)CSc2nc3ccccc3n2CC(C)C)no1`, the inhibition is 10.5%.

For `COc1cc(C=O)c(Br)cc1OCC(=O)NCc1ccccc1`, the inhibition is 4.2%.

For `CC(C)(C)n1nc2c(c1NC(=O)c1cc3ccccc3o1)CSC2`, the inhibition was 1.01%.

As for `CCOc1cc(C)c(Cl)cc1S(=O)(=O)n1nnc2ccccc21`, the inhibition was 1.2%.

`COc1ccccc1CC(=O)Nc1ccc([N+](=O)[O-])cc1OC`: the inhibition was -0.93%.

As for `CN1C(=O)/C(=C/c2ccco2)SC1=Nc1cccc(C(=O)O)c1`, the inhibition was -6.02%.

For the compound `O=C(CCc1ccccc1)NCc1cccnc1`, the inhibition is -1.64%.

For `Cc1ccccc1C(=O)Nc1ccc(N2CCCCCC2)cc1`, the inhibition is 89.4% (active).

Consider `CC(=O)c1cc(-c2ccccc2)n(CC(=O)NC2CCCCC2)c1C`, for which the inhibition was -2.4%.

In the case of `Cc1cc(C)c(C(N)=O)c(Cl)n1`, the inhibition is -12.9%.

With `CN(C)/C=C(/C(=O)c1ccccc1)S(=O)(=O)c1ccc(Cl)cc1`, the inhibition was -6.81%.

For `O=C(c1ccc(N2CCOCC2)c([N+](=O)[O-])c1)N1CCN(S(=O)(=O)c2cccs2)CC1`, the inhibition is 26.9%.

Regarding `COc1ccc(C2CC(c3ccccc3)=NN2C(=O)c2ccc(Cl)c([N+](=O)[O-])c2)cc1` (stereo not given), the inhibition was 31.9%.

In the case of `O=C1NC(=O)C2C1C(c1ccc([N+](=O)[O-])cc1)=NN2Cc1ccccc1` (stereo not given), the inhibition was -2.02%.

In the case of `NC(=O)COC(=O)c1sc2cc(F)ccc2c1Cl`, the inhibition was -4.95%.

Consider `CCOC(=O)Nc1sc(C(=O)N(C)C)c(C)c1C(=O)OCC`, for which the inhibition was 7.28%.

In the case of `O=C(CSC1=NCCS1)Nc1nc(-c2ccccc2)cs1`, the inhibition was 67.4% (active).

`Cc1oc2cc([N+](=O)[O-])c(O)c([N+](=O)[O-])c2c1C(=O)c1ccc(Br)cc1`: the inhibition is -8.1%.

For the compound `CN(C)c1ccc(C(CNC(=O)c2ccc(F)cc2)c2c[nH]c3ccccc23)cc1` (stereo not given), the inhibition was 96.3% (active).

With `CC1CC(C)(C)NC(=S)N1CCC(=O)N1CCN(Cc2ccccc2)CC1` (stereo not given), the inhibition was 0.54%.

As to `O=C(c1ccncc1)N1CCN(c2ccc3ccccc3n2)CC1`, the inhibition is -1.56%.

As for `COc1ccc(NS(=O)(=O)c2ccc(NC(=S)NC(=O)CC(C)C)cc2)cc1`, the inhibition is 96.7% (active).

For the compound `COc1ccccc1NC(=O)C1=C(C)Nc2nnnn2C1c1cccc(Br)c1` (stereo not given), the inhibition was 95.7% (active).

Consider `CCOc1ccc(C2c3[nH]c4ccccc4c3CCN2Cc2cn(CC)nc2C)cc1` (stereo not given), for which the inhibition was 64.3% (active).

Regarding `Cc1cccc(C(=O)NC(=S)N2CCN(c3ccc([N+](=O)[O-])cc3)CC2)c1`, the inhibition is 36.9%.

Take `CC(=O)NCC(=O)N(Cc1ccco1)C1(C(=O)NC2CCCC2)CCCCC1`: the inhibition was 1.81%.

With `COc1ccc(C(CCNCc2ccccc2F)c2ccc(F)cc2)cc1` (stereo not given), the inhibition is 78.9% (active).

In the case of `Cc1ccc2nsnc2c1S(=O)(=O)N1CCCC1C(=O)O` (stereo not given), the inhibition is -8.56%.

Take `C=CCn1c(CNC(=O)c2ccco2)nnc1SCC(=O)c1ccc(OC)cc1`: the inhibition is -7.42%.

Take `Cn1nnnc1NCc1ccc(Cl)c(Cl)c1`: the inhibition was 6.1%.

As to `NS(=O)(=O)c1ccc(NC(=O)COC(=O)CCc2c[nH]c3ccccc23)cc1`, the inhibition was -4.64%.

As to `COC(=O)c1ccc(C2CC(=O)Nc3cc(OC)c(OC)cc32)cc1` (stereo not given), the inhibition was 53.2% (active).

For `O=C1COc2ccc(C(=O)COC(=O)C3CC(O)CN3S(=O)(=O)c3ccc(Cl)cc3)cc2N1` (stereo not given), the inhibition is -7.23%.

Turning to `CCC1CCCCN1C(=S)Nc1ccc(C(C)=O)cc1` (stereo not given), the inhibition was -8.59%.

Consider `CCN(CC)CCNc1nc(-c2ccc(OC(F)F)cc2)c(C)s1`, for which the inhibition was 99.4% (active).

Consider `O=C(O)c1ccc(/C=N/NC(=S)NCc2ccccc2)cc1`, for which the inhibition is -3.57%.

In the case of `O=C(NCc1nnc(SCC(=O)N2CCC(Cc3ccccc3)CC2)o1)c1ccco1`, the inhibition was 25%.

`S=C(NCc1ccc2c(c1)OCO2)NCc1ccco1`: the inhibition is 8.29%.

In the case of `COc1ccc(C(=O)OCC(=O)NCC2CCCO2)cc1[N+](=O)[O-]` (stereo not given), the inhibition was -1.01%.
